Test results from PMC12864922, “TDP-43 directly inhibits mRNA accumulation in neurites through modulation of mRNA stability”.
Whole data set: some 9,900 sequences, median “r (bound/input frequency ratio)” near 0.7, cut for the highest 2% near 6.5. Shown is part of a subset that was picked to be rich in the highest values.

B1: ENSMUSG00000032194.167|Kank2 (ssRNA)
RNA: GGGAGUUCUACAGUCCGACGAUCGCUUCGAUAUCCGCAUGCUAAGAGUAAACAGAGACUGUGAUACUGACCAAGUACAGGCGCUCGCUAUGAAGCCCAUAUGUUCCUGAUUAAGAGCUGGCUGGCCUCAGAGCACUCCCAGAACUAGCUUAAAGUGACAGGCUUUGCUGAAAUCCAAAGGGACAAAAGAGUAGUUUUAUGUUUGUGUGUUUGUUUUUAAUGCCCUGGAGCUCCUGCUGGUGACAGGAGAGACAGACAGGCUGCACCUUUCUCUAACUGGGGUUCCUUUCUGGCCCCAGGAUCUCUCUUGCGGUCGCACUAGUGUGGAAUUCUCGGGUGUCAAGG
B2: ENSMUSG00000061578.337|Ksr2|72:76 (ssRNA)
RNA: GGGAGUUCUACAGUCCGACGAUCGCUUCGAUAUCCGCAUGCUAACCAGUCACCUGCCUCCCAGGGUUCUGCCUUGCCCUUAAGCUAGGGUCCUUCAAGCAUCCACAGACUUAGACACACGUGGUAACAUGCUUGUAAUCCUGGCACUCUGGAGGCUGAGGCAGGAGGAUAACAAGUCUAGACUAUAUAUGAUUUCUGAGGGUCUGUUAGUGAAUAAGUACCUGGAUGACAUGGGACAAGUCCCAGCCUUCCCUGCUCCUGCGCUGCUCUUCCUCUUAUGGGAUAGGGUCUAGGUCAAAUGUCACUCUUGCGGUCGCACUAGUGUGGAAUUCUCGGGUGUCAAGG
B3: ENSMUSG00000061578.1309|Ksr2 (ssRNA)
RNA: GGGAGUUCUACAGUCCGACGAUCGCUUCGAUAUCCGCAUGCUAUCUGCACCCAACUGAAUCUCCCACCCUCAAGUGUACCUCUCAGGAUAUCCCCAGGCACACGAAGAUGGAAUGGAAAGCCAGUGGGUAUCUCCCACCCACUUAGAUGCUGAUGGCCUGGGACUAUAAACAGGGACAGUUGGGUCUCCUAAGGAAUAGCUUCCAGGUCCAGGAUGCUGGCAUCUCCCAGAGAGAACUCCAUCCCCUGACCACCAAGGCCUUUGUAGAAGCAGGAAUCUCUUCCUCCUGUCCCACAGCCCCCACUCUUGCGGUCGCACUAGUGUGGAAUUCUCGGGUGUCAAGG
B4: ENSMUSG00000029636.197|Wasf3 (ssRNA)
RNA: GGGAGUUCUACAGUCCGACGAUCGCUUCGAUAUCCGCAUGCUAGACUUCCCCUCUCCUGCCCUGAUCCUUUUUACCAAAUGGCGAUUCCAUAGUCCUGGCUGAGGCAGGGGCUCAAAGUCCAGUGUCUGCUUUGCAAUUCUGGAAGGACAGCUGCUUAUUUAAAUAAGUCUGUGAUAUCCGCAGGCUUGGGUUACAGGGAGGACCUUGCAGAGGGACCAGGACACUGCCUUCCCUUAGGUGCAUUAUUUACGUGGCCUGCAGCUCUUAAUAUCUCUCACUGUUUAUGAAAAGAAAGAUUCAGACUCUUGCGGUCGCACUAGUGUGGAAUUCUCGGGUGUCAAGG
B5: ENSMUSG00000029636.77|Wasf3 (ssRNA)
RNA: GGGAGUUCUACAGUCCGACGAUCGCUUCGAUAUCCGCAUGCUAAAGAUCACUGGCUGUGUGUCUCAGUGAUGUCUUCCAACCAGUGGGUGAUACGUUUUCCUGUUUCUUCCCUUUGCAAAUUGAAUUCCAGGUAGAUAUGGUUGUAGAGGGGAAAGUUUAACAAAUCAGAAUGAAAUGUUUGUCUGUUUGCACACUGGGCCUGGUGGCCUCCAAGGAAAUGUGUACGAUCGUUUGCUUUCUCUAUCUUGGCGCUUGCAACCGAGAGCGGCCAUUUUUAUGAGGGGAGCCCUGUGGGUACUCAUCUCUUGCGGUCGCACUAGUGUGGAAUUCUCGGGUGUCAAGG
B6: ENSMUSG00000090935.714|Synj2bp (ssRNA)
RNA: GGGAGUUCUACAGUCCGACGAUCGCUUCGAUAUCCGCAUGCUAAGAGCUCUGCUCUCUGAGCAUCUGCCCCAGAUACAGAGGCAGAGUAUGAAGUGGAACAUUGUUUUAUUCCUAGGUGCUCAGGACAGACUGAUCAACCUCCAGUAACAUAUGUGGUUAGUAAGUGCUUCAGCUUGUGUAGCCAUUAAUAACCAAGUCAUAGGAUUGUGAAUCUAAAAUACUCCUGGGUAAAAUUUGUAUUAGAAUGGAAAAAAAAAUGAGGGUCAGAAAGGUGAGCUAACUUCAAGUUAGAUACUCCCCUCCUCUUGCGGUCGCACUAGUGUGGAAUUCUCGGGUGUCAAGG
B7: ENSMUSG00000061578.632|Ksr2|56:60;95:99 (ssRNA)
RNA: GGGAGUUCUACAGUCCGACGAUCGCUUCGAUAUCCGCAUGCUAUAGAGGGGACGGACAGCUCCCUGACCCUGGAUGGCCAGGAAUGGUGCUAGCUAGGCACACAGCCAAGCCCUUGAGGCUACUGUGAGUUAUGAGAACACACCAACCCUCAGCCCACAGACUGCAUAUGCCCCAGGACAGCUGUGAAGGUGACCCAAUACAAAAUCGUAAACUAACUUAAAACCAUUAAGGGUUUUUGUUUUGUUGUUGUUUGCUGGCUUUUUGUUUUUUGGGUUGGUUUUCUUUUUCUUUCUUUCUUUUUUCUCUUGCGGUCGCACUAGUGUGGAAUUCUCGGGUGUCAAGG
B8: ENSMUSG00000029636.427|Wasf3 (ssRNA)
RNA: GGGAGUUCUACAGUCCGACGAUCGCUUCGAUAUCCGCAUGCUAAGCUAGGUGGAUGGGUGGGUGGAUACAUGGAUGAGUGGAUGGGUGGAUUGGUGGGUGAGUGGAUAGGUGAAUGGAUGAUAGGUGGUGGAUGGUUGAGUGGGUGGAUUCAUGAUGGAUGGAUGGAUGGAUGGAUGGAUGGAUGGAUGGAUGAGUGGAUGGAUAAUAGGUUGAUGGGUGGAUAGGUAGAUGAGUGAAUAGAUAGAUAUAGAUCAGUGGGAGGAUUGGAAAGUAGGUGAAUGAAUGGAUGGCAGAUAGAUGGACUCUUGCGGUCGCACUAGUGUGGAAUUCUCGGGUGUCAAGG
B9: ENSMUSG00000029636.428|Wasf3 (ssRNA)
RNA: GGGAGUUCUACAGUCCGACGAUCGCUUCGAUAUCCGCAUGCUAGUGGAUGGGUGGGUGGAUACAUGGAUGAGUGGAUGGGUGGAUUGGUGGGUGAGUGGAUAGGUGAAUGGAUGAUAGGUGGUGGAUGGUUGAGUGGGUGGAUUCAUGAUGGAUGGAUGGAUGGAUGGAUGGAUGGAUGGAUGGAUGAGUGGAUGGAUAAUAGGUUGAUGGGUGGAUAGGUAGAUGAGUGAAUAGAUAGAUAUAGAUCAGUGGGAGGAUUGGAAAGUAGGUGAAUGAAUGGAUGGCAGAUAGAUGGAUCAAUUCUCUUGCGGUCGCACUAGUGUGGAAUUCUCGGGUGUCAAGG
B10: ENSMUSG00000029636.430|Wasf3 (ssRNA)
RNA: GGGAGUUCUACAGUCCGACGAUCGCUUCGAUAUCCGCAUGCUAGUGGAUACAUGGAUGAGUGGAUGGGUGGAUUGGUGGGUGAGUGGAUAGGUGAAUGGAUGAUAGGUGGUGGAUGGUUGAGUGGGUGGAUUCAUGAUGGAUGGAUGGAUGGAUGGAUGGAUGGAUGGAUGGAUGAGUGGAUGGAUAAUAGGUUGAUGGGUGGAUAGGUAGAUGAGUGAAUAGAUAGAUAUAGAUCAGUGGGAGGAUUGGAAAGUAGGUGAAUGAAUGGAUGGCAGAUAGAUGGAUCAAUUACAGAUGGAUGGCUCUUGCGGUCGCACUAGUGUGGAAUUCUCGGGUGUCAAGG

target: TDP-43 (Homo sapiens, UniProt Q13148 1-414); assay: RNA Bind-n-Seq with designed 260-mer pool; 25 mM Tris-HCl, 150 mM KCl, 3 mM MgCl2, BSA (printed 500 mg/mL), 20 units/mL SUPERase IN; pH not stated; 500 nM RNA pool, 1 h, 4 C; TDP-43 5, 50, 500 nM; high values mean tight binding; conditions: protein: recombinant; tags: SBP (GST cleaved off with PreScission; pGEX-GST-SBP)
Sequence (Q13148 whole entry): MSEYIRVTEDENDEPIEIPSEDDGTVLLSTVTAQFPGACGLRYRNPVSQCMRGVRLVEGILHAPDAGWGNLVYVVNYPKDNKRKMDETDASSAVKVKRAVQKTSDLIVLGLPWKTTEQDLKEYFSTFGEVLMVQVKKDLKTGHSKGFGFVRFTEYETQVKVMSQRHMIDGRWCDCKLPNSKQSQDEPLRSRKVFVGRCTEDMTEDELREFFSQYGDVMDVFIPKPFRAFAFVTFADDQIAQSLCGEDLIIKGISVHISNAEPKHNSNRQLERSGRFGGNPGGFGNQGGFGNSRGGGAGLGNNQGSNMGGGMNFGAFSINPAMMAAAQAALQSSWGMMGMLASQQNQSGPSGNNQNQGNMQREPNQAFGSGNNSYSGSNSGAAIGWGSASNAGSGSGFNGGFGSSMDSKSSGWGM
Procedure, shortened: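 Streptavidin beads captured recombinant SBP-tagged TDP-43 at 5, 50 or 500 nM, and the beads were incubated for 1 h at 4 °C with 500 nM of an in vitro-transcribed pool of 260-nt 3′ UTR oligos in 25 mM Tris-HCl, 150 mM KCl, 3 mM MgCl2, BSA and SUPERase IN. After washing, bound RNA was eluted with biotin, reverse transcribed, PCR-amplified and sequenced. Binding is reported as R, the mapped-read-normalized abundance of each oligo in the bound sample divided by its abundance in the input. Two independent protein batches served as duplicates.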

Row | Binder | binding signal
1 | B1 | 3.92 R (bound/input frequency ratio)
2 | B2 | 0.335 R (bound/input frequency ratio)
3 | B3 | 0.602 R (bound/input frequency ratio)
4 | B4 | 0.304 R (bound/input frequency ratio)
5 | B5 | 4.99 R (bound/input frequency ratio)
6 | B6 | 1.22 R (bound/input frequency ratio)
7 | B7 | 0.54 R (bound/input frequency ratio)
8 | B8 | 4.15 R (bound/input frequency ratio)
9 | B9 | 8.28 R (bound/input frequency ratio)
10 | B10 | 4.31 R (bound/input frequency ratio)
